Compound activity (PubChem)
HP1b binding inh: blocks HP1-beta chromodomain binding to methylated histone tails; P83916; AlphaScreen HP1-beta / biotin-H3K9me3 peptide binding; Potency, µM (titrated, usually from 114 µM), inactives show at the highest dose activity change, negative = inhibition, hits mostly inhibitors; hit rate 0.56% among 390,000; AID 540317; note: potency is the fitted concentration of half-maximal effect; nearly all actives have a fitted effect of over 70% in size
Target sequence (P83916 whole entry, looked up): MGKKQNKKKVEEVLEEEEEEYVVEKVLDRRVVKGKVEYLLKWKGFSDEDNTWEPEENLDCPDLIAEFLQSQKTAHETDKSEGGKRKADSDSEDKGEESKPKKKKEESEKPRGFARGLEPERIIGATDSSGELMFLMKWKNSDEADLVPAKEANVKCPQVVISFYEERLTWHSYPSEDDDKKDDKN
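AlphaScreen: HP1-beta (50 nM) preformed 30 min with biotin-H3(1-18)K9me3 peptide (50 nM) in PBS pH 7.4, 0.01% Tween-20. Compound added for 30 min at RT, then streptavidin donor/nickel chelate acceptor beads (10 ug/mL) for 30 min.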
JMJD2A Tudor: blocks the human JMJD2A Tudor domain; AlphaScreen JMJD2A-Tudor / H3K4me3 peptide binding; O75164; AID 504339; hit rate 4.4% among 390,000; Potency, µM (titrated, usually from 114 µM), for inactives: at the top dose activity change, negative = inhibition, hits mostly inhibitors; note: potency is the fitted concentration of half-maximal effect; % is set by controls: 0 for no effect and ±100 for the full control effect; nearly all actives have a fitted effect of over 50% in size
G9a block: G9a (human) methyltransferase inhibition | Q96KQ7 | G9a H3K9 monomethylation, AlphaScreen, 2 h | Potency, µM (series often up to 102 µM), for inactives: at the highest dose activity, negative = inhibition, usual class: inhibitors | hit rate 8.8% among 350,000 | AID 504332; note: potency is the fitted concentration of half-maximal effect; % is set by controls: 0 for no effect and ±100 for the full control effect; nearly all actives have a fitted effect of over 75% in size
Target sequence (Q96KQ7 913-1193 limits assumed): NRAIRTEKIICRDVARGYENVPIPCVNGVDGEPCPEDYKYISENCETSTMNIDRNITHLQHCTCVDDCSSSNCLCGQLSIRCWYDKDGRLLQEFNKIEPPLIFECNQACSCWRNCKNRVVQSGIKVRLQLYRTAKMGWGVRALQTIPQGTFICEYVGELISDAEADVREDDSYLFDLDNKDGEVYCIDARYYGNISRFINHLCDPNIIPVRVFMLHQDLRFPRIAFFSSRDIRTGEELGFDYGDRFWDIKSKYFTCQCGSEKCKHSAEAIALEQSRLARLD
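AlphaScreen read-out: biotin-H3K9 peptide (500 nM) methylation by 20 nM enzyme with 20 uM SAM, 2 h at room temperature after 15 min compound preincubation; anti-monomethyl H3K9 antibody plus donor/acceptor beads, 10 min dark.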
BAZ2B inh: BAZ2B (human) inhibition; Q9UIF8; AlphaScreen BAZ2B-H3K14Ac peptide displacement; Potency, µM (doses to about 114 µM), for inactives: at the top dose activity change, negative = inhibition, hits mostly inhibitors; hit rate 4.4% among 360,000; AID 504333; note: potency is the fitted concentration of half-maximal effect; % is set by controls: 0 for no effect and ±100 for the full control effect; nearly all actives have a fitted effect of over 60% in size
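Compounds, titrated to a top concentration of 110 uM, were incubated 30 min at room temperature with preformed BAZ2B/acetyl-K14 H3 peptide complex (50 nM each). Proximity signal was measured by AlphaScreen after 20 min with beads.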
CtBP-E1A blk: inhibitors of CtBP/E1A interaction; AlphaScreen GST-E1A/His-CtBP binding, 1536-well; hits give low values; activity change, % (concentration not given with the values); hit rate 0.49% among 340,000; AID 651724; in the data active = activity change below about -65%; inconclusive = mostly about -30% to -63%; note: % is set by controls: 0 for no effect and ±100 for the full control effect
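Protein mix (5X: 125 nM each GST-E1A, His-CtBP) was incubated with pinned compound 2 h at 37 deg C in dark, in 50 mM Tris pH 8.0 buffer with 300 mM NaCl. Glutathione donor and nickel acceptor beads followed; AlphaScreen signal read after 1 h.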
Six1-Eya2 blk: Six1/Eya2 interaction inhibition. Q15475+O00167. AlphaScreen GST-Six1/His-Eya2 binding, biochemical; hits give low values. activity change, % (concentration not given with the values). hit rate 0.56% among 360,000. AID 651725; in the data active = activity change below about -65%; inconclusive = mostly about -30% to -63%; note: % is set by controls: 0 for no effect and ±100 for the full control effect
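Six1/Eya2 binding was read as AlphaScreen signal after compounds were pinned into GST-Six1 plus His-tagged Eya2 (5X stock 250/500 nM) in pH 8.0 Tris/NaCl/TCEP buffer, beads added, then incubated 1 h, 37 C, dark.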
An asterisk follows results filed as active; ? = inconclusive; . = no result given; [ ] = remark or other dose. Shown are actives, neighbours in structure and some others; about 10% of the full set was active somewhere. Unless noted, calls come from the whole dose curve; as a rule, active = well fitted inhibition curve with a large enough effect; inconclusive = small, poorly fitted or top-dose-only effect; inactive = no such curve, though single readings can be large or run the other way.

SMILES	HP1b binding inh	JMJD2A Tudor	G9a block	BAZ2B inh	CtBP-E1A blk	Six1-Eya2 blk
O=C(NCCN1CCCCC1)c1cc2ccccc2[nH]1	38%	-12%	?	-1%	-3	1
CN1c2ccsc2/C(=N/Nc2ccc(F)cc2)CS1(=O)=O	?	25µM*	14µM*	?	-13	-5
CCOc1ccc(Oc2ccccc2NC(=O)CN2C(=O)NC3(CCCC3)C2=O)cc1	11%	-9%	56µM*	0%	3	2
COc1ccc(NC(=S)Nc2ccccc2)cn1	11%	15%	23%[59 µM]	5%	3	2
CC(=O)[C@H]1[C@H](C#N)CC2C3CC=C4C[C@@H](O)CCC4(C)C3CCC21C (some centres undefined)	.	.	27%[59 µM]	.	.	.
Cc1ccc(CNC(=S)Nc2cc(C(=O)O)ccc2C)cc1	0%	-11%	-33%	11%	3	6
CSCCC(NC(=O)c1ccc(Cl)cc1Cl)C(=O)NNC(=O)c1ccncc1 (centres undefined)	38%	-19%	8%[12.7 µM]	5%	-4	1
Cn1ncc2c(=S)nc(Cl)[nH]c21	-36%	22µM*	.	.	-15	0
CN(C)CCN(C(=O)c1ccc(N2C(=O)CCC2=O)cc1)c1nc2cc3c(cc2s1)OCO3	18%	-15%	40µM*	.	-1	-3
CN(C)c1ccc(Nc2nc3ccccc3n3nnnc23)cc1	?	7.9µM*	3.2µM*	3.5µM*	.	.
O=C(O)C(Cc1ccc(Cl)cc1)Sc1nc2ccccc2[nH]1 (centres undefined)	-11%	-2%	50µM*	-1%	-4	-6
CCOC(=O)c1c(NC(=O)CSc2nnc(C)s2)sc2c1CCN(C)C2	23%	?	4.5µM*	-36%	?	?
Brc1cccc(/C=N/Nc2nn[nH]n2)c1	40%	-6%	50µM*	?	.	-4
CSCC(C)N1CCC(n2nccc2NC(=O)CCCc2ccccc2)CC1 (centres undefined)	40%	-7%	-1%	-17%	1	5
CN1CCN(Cc2nc3ccccc3c(=O)n2Cc2nc(-c3ccc([N+](=O)[O-])cc3)cs2)CC1	?	20µM*	22µM*	-39%	-19	-23
Cc1cc(Cl)c(S(=O)(=O)NC2CCCCC2)cc1OCC(=O)Nc1nncs1	17%	-3%	18µM*	-18%	-13	-8
COc1ccc(NC(=O)Cn2c(C)cc(=O)c3ccccc32)cc1	44%	0%	17%	0%	.	-4
O=C(CSc1nnc(NC(=O)C2CCC2)s1)Nc1ccc(N2CCOCC2)cc1	-17%	-10%[57.1 µM]	50µM*	-8%	4	-5
CN(C)c1ccc(NS(=O)(=O)c2ccc(-c3csnn3)cc2)cc1	?	50µM*	40µM*	56µM*	?	?
O=C(CS(=O)(=O)c1cccc2nsnc12)Nc1cc(F)ccc1F	22%[57 µM]	-20%	-2%[59 µM]	-18%	.	.
CC(C)OCCCN(CC(O)c1ccccc1)CC(O)c1ccccc1 (centres undefined)	?	5.6µM*	7.9µM*	?	9	9
COc1ccc(CNS(=O)(=O)c2cc3c(cc2Cl)N(C(C)=O)CCO3)cc1	21%	-21%	7%[59 µM]	3%	.	.
CC(=O)c1cc(-c2ccccc2)n(CC(=O)N2CCCC2)c1C	-3%	-17%	?	56µM*	-20	-11
O=C(/C=C/c1ccco1)NCc1ccco1	-18%	-19%	50µM*	56µM*	0	-8
CC1=C(C(=O)OCc2ccccc2)C(c2cccc(Br)c2)NC(=O)N1 (centres undefined)	26%	-5%	-10%[0.501 µM]	7%	-1	6
SMILES	HP1b binding inh	JMJD2A Tudor	G9a block	BAZ2B inh	CtBP-E1A blk	Six1-Eya2 blk
CCN(CC)c1ccc(/C=C(\C#N)C(N)=S)cc1	?	-10%[11.4 µM]	20µM*	13µM*	-6	-8
Cc1ccc(CNC(=O)C(=O)NCC(c2ccco2)S(=O)(=O)c2ccccc2)cc1 (centres undefined)	6%	-2%	3%[59 µM]	-2%	.	.
CN(C)S(=O)(=O)c1ccc(=S)[nH]c1	?	56µM*	1.4µM*	.	-14	2
Cc1cccc(C)c1NC(=O)Nc1cccs1	7%	-8%	50µM*	-3%	-2	0
CCc1nn(CC(=O)NCc2ccccc2)c(=O)c2cccn12	9%	?	?	?	.	.
COc1cc(Cl)c(S(=O)(=O)NCCCn2ccnc2)cc1Cl	19%	-7%	-8%	-10%	-14	1
CC(C)Nc1nc(NC(N)=S)nc(NC(C)(C)C)n1	6%	-14%	8.9µM*	-12%	-4	-8
CCOc1ccc(OCCC(=O)NNC(=O)c2nn(C)c(=O)c3ccccc23)cc1	4%	?	?	71µM*	4	-1
Cc1cc2nc(-c3nnnn3Cc3ccccc3)c(=O)[nH]c2cc1C	.	.	.	.	7	5
O=C(NCC1CCCO1)c1ccc(Cl)c(S(=O)(=O)Nc2ccccc2)c1 (centres undefined)	23%	-3%	.	-6%	-15	16
Nc1nnc(SCC(=O)N2CCN(c3ccccc3)CC2)s1	42%	-5%	50µM*	2%	10	4
CCc1cc(OCCOCCN(C)C)ccc1Cl	?	2.2µM*	?	?	9	0
Cc1ccc([C@@H]2CC=C(C(=O)O)[C@H](c3cccc(Cl)c3)N2S(=O)(=O)c2ccccc2C)cc1	19%	-29%	.	.	-23	-1
O=C1NC(c2ccccc2)Nc2c1sc(=S)n2-c1ccccc1 (centres undefined)	-5%	-11%[11.4 µM]	22µM*	-19%	.	-4
CC(=O)c1cc(-c2ccccc2)n(CC(=O)N2CCCCC2)c1C	16%	-14%	-41%	?	4	-1
Oc1ccc(/C=N/N=C/c2ccc(O)cc2)cc1	28%	-25%	?	-29%	-10	3
COc1cc2ccccc2cc1C(=O)NC(=S)Nc1cccc(C(=O)O)c1	-9%	-28%	?	79µM*	-29	?
NC(=S)N/N=C1\CC(c2ccc3c(c2)OCCCO3)Oc2ccc(F)cc21 (centres undefined)	-22%	?	.	25µM*	-15	-29
Cc1cccc(Oc2ccc(NC(=O)C3CC=CCC3C(=O)O)cc2)c1 (centres undefined)	20%	?	45µM*	?	-12	-14
COc1ccc(C2N(c3ccc(C)cc3)CCN2c2ccc(C)cc2)cc1O	-16%	28µM*	18µM*	32µM*	-15	?
